Experimental findings from PubChem BioAssay (NCATS) are described below.

The test system of assay [1] is Zika virus NS2B-NS3 protease (unlinked complex). The assay can be described thus: Primary screen GU Rhodamine qHTS for Zika virus inhibitors: Unlinked NS2B-NS3 protease assay (AID 1347159). Note: nearly all actives have a fitted effect of over 60% in size. In a few lines:
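Noncovalent NS2B hydrophilic domain/NS3 protease complex (25 nM final) in 10 mM Tris-HCl pH 8.0, 0.01% Tween 20, preincubated 15 min with compounds (up to 114 microM), then 1.5 microM Rhodamine110 substrate. Fluorescence change over 15 min fitted to 4-parameter Hill.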
On the technique in general: qHTS replaces the single test concentration by a dilution series.

In assay [2] the test system is Zika virus NS2B-NS3 protease (linked construct). The assay can be described thus: Primary screen NINDS Rhodamine qHTS for Zika virus inhibitors (AID 1347160). Note: nearly all actives have a fitted effect of over 55% in size. The procedure, abridged: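 Purified NS2B-NS3 protease with the NS2B hydrophilic domain joined by a flexible linker (25 nM) in 10 mM Tris-HCl pH 8.0, 0.01% Tween 20, preincubated 15 min at RT with compound; Rhodamine110 peptide substrate 1.5 µM; fluorescence change over 15 min; 4-parameter Hill fit.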

Records with an inconclusive call do not appear. Values without a mark were called inactive. Active and inactive are the calls of the source. Calls come from the whole dose curve; as a rule, active = well fitted inhibition curve with a large enough effect; inconclusive = small, poorly fitted or top-dose-only effect; inactive = no such curve, though single readings can be large or run the other way. Where a SMILES comes first, the peptide text is derived from it. [ ]: non-standard residue; d: D form. ξ: configuration not given here. ξLac(3-iPr) = CC(C)CC(O)C(=O)O; NMeV = CN[CH](C(=O)O)C(C)C; βAla = NCCC(=O)O
% is set by controls: 0 for no effect and ±100 for the full control effect.

`C[C@@H]1O[C@@H](O[C@H]2[C@H](OC(=O)[C@]34CCC(C)(C)C[C@H]3C3=CCC5[C@@]6(C)C[C@H](O)[C@H](O[C@@H]7O[C@H](CO)[C@@H](O)[C@H](O)[C@H]7O)[C@@](C)(CO)C6[C@H](O)C[C@@]5(C)[C@]3(C)CC4)OC[C@H](O)[C@@H]2O)[C@H](O)[C@H](O)[C@H]1O[C@@H]1OC[C@@H](O)[C@H](O[C@@H]2OC[C@](O)(CO)[C@H]2O)[C@H]1O` (some centres not stated): the activity change, negative = inhibition is -1.32% [at 19.1 µM] in assay [1] and 21.5% [at 10.7 µM] in assay [2].

As for `COC(=O)C1=CO[C@@H](O[C@@H]2O[C@H](CO)[C@@H](O)[C@H](O)[C@H]2O)[C@@H]2C(COC(C)=O)=C[C@H](O)[C@H]12`, the Potency entry in assay [1] and in assay [2] was “inactive” in each case.

As to `CC(C)CC1OC(=O)C2CCCN2C(=O)CCNC(=O)C(Cc2ccccc2)NC(=O)C(C(C)C)N(C)C(=O)C(C(C)C)N(C)C1=O` (configuration not stated) (cyclo([ξLac(3-iPr)][NMeV][NMeV]F[βAla]P); configuration not given here), the Potency entry in assay [1] and in assay [2] was “inactive” throughout.

Turning to `CC1=C(C(=O)O[C@@H]2O[C@H](COC3OCC(O)C(O)C3O)[C@@H](O)[C@H](O)[C@H]2O)C(C)(C)CCC1` (some centres not stated), the Potency result in assay [1] and in assay [2] was “inactive” throughout.

Regarding `CC(=O)O[C@H]1C[C@@]2(C)[C@@H](CC[C@H]3[C@@]4(C)C=CC(=O)[C@@H](C)[C@@H]4[C@H](O)C(=O)[C@@]32C)/C1=C(/CCC=C(C)C)C(=O)O`, the Potency entry in assay [1] and in assay [2] was “inactive” each time.

For `C=C1CCC[C@]2(C)CC[C@@H](C(=C)C(=O)O)[C@H](O)[C@@H]12`, the Potency entry in assay [1] and in assay [2] was “inactive” in each case.

Regarding `CC1CCC2(OC1)OC1CC3C4CC=C5CC(O)CC(O[C@@H]6OC[C@@H](O)[C@H](O)[C@H]6O)C5(C)C4CCC3(C)C1(O)C2C` (some centres not stated), the Potency result in assay [1] and in assay [2] was “inactive” each time.

On to `CC1CCC2(OC1)OC1CC3C4CCC5C[C@@H](O[C@@H]6O[C@H](CO[C@@H]7OC[C@@H](O)[C@H](O)[C@H]7O)[C@H](O)[C@H](O)[C@H]6O)CC[C@]5(C)C4CC[C@]3(C)C1C2C` (some centres not stated), for which the Potency result in assay [1] and in assay [2] was “inactive” each time.

On to `CC(=O)O[C@@H]1[C@@H](OC(=O)/C=C/c2ccccc2)[C@@H](OC(C)=O)[C@H](O[C@H]2[C@@H]3C=CO[C@@H](O[C@@H]4O[C@H](CO)[C@@H](O)[C@H](O)[C@H]4O)[C@@H]3[C@@]3(CO)O[C@@H]23)O[C@H]1C`, for which the Potency result in assay [1] and in assay [2] was “inactive” throughout.

With `C[C@@H]1C[C@H]2O[C@@H]2/C=C\C=C\C(=O)Cc2c(Cl)c(O)cc(O)c2C(=O)O1`, the Potency result in assay [1] and in assay [2] was “inactive” each time.

For `OC1CCC(Nc2ncc3nc(Nc4c(F)cc(F)cc4F)n([C@H]4CCOC4)c3n2)CC1` (some centres not stated), the Potency result in assay [1] and in assay [2] was “inactive” throughout.

In the case of `Cn1c2ccc(F)cc2c2c(C(=O)N3CCCC3)cn(-c3ccccc3)c(=O)c21`, the Potency entry in assay [1] and in assay [2] was “inactive” in each case.

With `c1cc(Nc2cc(C3CC3)[nH]n2)nc(Nc2ccc3nc[nH]c3c2)n1`, the Potency result in assay [1] and in assay [2] was “inactive” throughout.

Turning to `O=C(c1cn(Cc2cncn2Cc2ccc(Br)cc2)cc1-c1cccc2ccccc12)N1CCOCC1`, the Potency result in assay [1] and in assay [2] was “inactive” in each case.

`COc1ccc(C2(O)CCC(N3CC[C@@H](NC(=O)CNC(=O)c4cccc(C(F)(F)F)c4)C3)CC2)cn1` (some centres not stated): the Potency result in assay [1] and in assay [2] was “inactive” each time.

With `CC1OC(OC2C(C)OC(OC3C(O)C(CO)OC(O[C@H]4CC[C@@]5(C)C(CC[C@]6(C)C5CC=C5C7[C@@H](C)[C@H](C)CC[C@]7(C(=O)O)CC[C@]56C(=O)O)C4(C)C)C3O)C(O)C2O)C(O)C(O)C1O` (some centres not stated), the Potency entry in assay [1] and in assay [2] was “inactive” in each case.

In the case of `O=C(/C=C/c1cccc(S(=O)(=O)Nc2ccccc2)c1)NO`, the Potency entry in assay [1] and in assay [2] was “inactive” each time.

Take `Cc1ccc(-c2ccc3ncc4c(c3n2)n(C2CCN(C(=O)[C@H](C)O)CC2)c(=O)n4C)cn1`: the Potency entry in assay [1] and in assay [2] was “inactive” each time.

Regarding `Cn1cc(-c2ccc3nnc(Sc4ccc5nn(C)cc5c4)n3n2)cn1`, the Potency entry in assay [1] and in assay [2] was “inactive” throughout.

For the molecule `CC(C)(C(=O)NCC(F)(F)C(F)(F)F)C(=O)NC1C(=O)Nc2ccccc2-c2ccccc21` (configuration not stated), the Potency entry in assay [1] and in assay [2] was “inactive” throughout.

Turning to `COC(=O)[C@H](O)[C@H]1C(C)(C)[C@H](OC(=O)C(C)C)[C@@]2(O)C(=O)[C@]1(C)C1CC[C@]3(C)C(CC(=O)O[C@H]3c3ccoc3)[C@]13O[C@@H]32` (some centres not stated), the Potency result in assay [1] and in assay [2] was “inactive” each time.

Regarding `COc1c2c(c(C)c3c1C(=O)OC3)O[C@@]1(C)CCC3(C(C)(C)O)OC(=O)CC[C@]3(C)[C@H]1C2` (some centres not stated), the Potency result in assay [1] and in assay [2] was “inactive” in each case.

In the case of `C[C@@H]1C[C@@H](O)[C@@]23CO[C@@H](O)[C@@H]2CCC[C@@H]3[C@@]12C[C@@H](c1ccoc1)OC2=O`, the Potency result in assay [1] and in assay [2] was “inactive” in each case.

Take `CN[C@H](CC(C)C)C(=O)N[C@H]1C(=O)N[C@@H](CC(N)=O)C(=O)N[C@H]2C(=O)N[C@H]3C(=O)N[C@H](C(=O)N[C@H](C(=O)O)c4cc(O)cc(O)c4-c4cc3ccc4O)[C@H](O[C@H]3C[C@](C)(N)[C@@H](O)[C@H](C)O3)c3ccc(c(Cl)c3)Oc3cc2cc(c3O[C@@H]2O[C@H](CO)[C@@H](O)[C@H](O)[C@H]2O[C@H]2C[C@](C)(NCc3ccc(-c4ccc(Cl)cc4)cc3)[C@@H](O)[C@H](C)O2)Oc2ccc(cc2Cl)[C@H]1O`: the Potency entry in assay [1] and in assay [2] was “inactive” in each case.

Consider `CC[C@@H](N)CNc1ccnc(-c2cc(-c3cnn(C)c3)ccc2O)n1`, for which the Potency result in assay [1] and in assay [2] was “inactive” throughout.

With `C=C[C@H]1[C@H](O[C@@H]2O[C@H](CO)[C@@H](O)[C@H](O)[C@H]2O)OC=C(C(=O)OC)[C@H]1C[C@@H]1c2cc(O)c(O)cc2CCN1C(C)=O`, the Potency entry in assay [1] and in assay [2] was “inactive” throughout.
